Bioassay records deposited in PubChem by several laboratories.
Pyk2 oligo antag = antagonists of Pyk2 self-association, primary screen, Q293 cells, FERM NanoBiT luminescence, HTS. Protein-tyrosine kinase 2-beta (Homo sapiens), Q14289. actives 0.83% (n = 99,000). AID 1347419, 2020. hits give low values. z-score (the deposit names both 25 µM and 10 µM);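 active means Z-score of -3 or lower, scaled per plate to the spread of control and sample wells; inactive means z-score above -3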;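 further: negative z-score means lost luminescence so less FERM oligomerization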
Target sequence (Q14289 whole entry, looked up): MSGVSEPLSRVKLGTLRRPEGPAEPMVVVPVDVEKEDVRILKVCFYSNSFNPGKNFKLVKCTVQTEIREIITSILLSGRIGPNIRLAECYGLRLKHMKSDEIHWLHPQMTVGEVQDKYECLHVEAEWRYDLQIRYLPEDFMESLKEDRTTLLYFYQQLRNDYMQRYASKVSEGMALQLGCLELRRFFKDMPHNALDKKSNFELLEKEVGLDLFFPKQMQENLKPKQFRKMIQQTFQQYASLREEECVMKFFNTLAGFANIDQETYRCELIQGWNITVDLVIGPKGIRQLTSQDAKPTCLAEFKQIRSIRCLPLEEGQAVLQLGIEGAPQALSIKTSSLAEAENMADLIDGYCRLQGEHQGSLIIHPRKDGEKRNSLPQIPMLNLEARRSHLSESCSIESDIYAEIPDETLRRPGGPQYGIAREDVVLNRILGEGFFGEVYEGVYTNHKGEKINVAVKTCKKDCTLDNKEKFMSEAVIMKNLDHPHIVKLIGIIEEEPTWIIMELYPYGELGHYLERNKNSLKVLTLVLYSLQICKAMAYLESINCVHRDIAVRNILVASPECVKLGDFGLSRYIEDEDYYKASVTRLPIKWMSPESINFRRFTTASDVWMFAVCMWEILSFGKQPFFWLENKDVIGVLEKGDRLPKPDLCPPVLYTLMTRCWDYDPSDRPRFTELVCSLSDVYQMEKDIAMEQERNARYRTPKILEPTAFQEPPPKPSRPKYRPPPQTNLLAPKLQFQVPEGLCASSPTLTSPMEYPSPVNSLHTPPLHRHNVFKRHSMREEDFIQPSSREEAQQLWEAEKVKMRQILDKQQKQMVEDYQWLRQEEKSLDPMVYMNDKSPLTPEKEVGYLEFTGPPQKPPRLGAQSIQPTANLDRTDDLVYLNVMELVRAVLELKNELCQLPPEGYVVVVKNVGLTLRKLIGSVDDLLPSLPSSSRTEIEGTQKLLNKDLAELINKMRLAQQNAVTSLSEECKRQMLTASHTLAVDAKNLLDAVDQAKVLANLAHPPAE
Mac1 fbg inh = inhibitors of CD11b/CD18 adhesion to fibrinogen, primary screen, K562 cells, luminescence | Integrin beta-2 (Homo sapiens) + Integrin alpha-M (Homo sapiens), P05107+P11215 | ATPlite luminescence; Mn2+ added to activate the integrin | inhibition, % at 10 µM | actives 0.54% (n = 93,000);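 active means primary inhibition of 50% or more at 10 µM, then 40% or more on retest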
Cav3 T inh = Cav3.2 calcium influx blockers – cell-based, Fluo-4 calcium fluorescence, FDSS, MLSMR library, primary screen; Voltage-dependent T-type calcium channel subunit alpha-1H (Homo sapiens), O95180; Cav3.2-expressing cells; hits give low values; B-score at 10 µM; actives 4% (n = 100,000); AID 449739, 2010;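 active means single-dose well whose peak fluorescence ratio is a statistical outlier from its plate by either plate-standardised score or position-corrected B-score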
MRP-1 activ = H69AR viability gain despite doxorubicin, primary screen, MRP-1 activator project, H69AR cells, CellTiter-Glo; viability rescue; actives 0.61% (n = 140,000); AID 799, 2007; viability increase, % at 10 µM;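 active means viability gain under doxorubicin at or above a set limit, the compound median plus 3 SD, cut at about 4.7% in these data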;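 further: MRP-1 overexpressing cells given doxorubicin 25 µM after compound pretreatment; 18-22 h compound pretreatment then 72 h with doxorubicin before readout; 0% = doxorubicin-only wells and 100% = vehicle-treated cells without doxorubicin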
MRP resist rev = reversal of MRP1-mediated doxorubicin resistance, primary screen, H69AR cells, doxorubicin co-treatment. H69AR cells + 2 uM doxorubicin, CellTiter-Glo, 72 h. differential viability (reversal), % at 10 µM. actives 0.04% (n = 85,000). AID 602, 2007;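 active means viability drop by adding the cancer drug above about 55%, with treated viability meeting a 40% cutoff, limit read from the data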;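 further: viability without doxorubicin minus viability with 2 µM doxorubicin for each compound; larger differential means the compound sensitizes cells more to doxorubicin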
CD11b adhes enh = enhancers of CD11b/CD18 adhesion to fibrinogen, primary screen, K562 cells, luminescence | actives 0.07% (n = 93,000) | ATPlite luminescence | activation, % at 10 µM;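 active means 10 µM primary screen giving 50% or more activity, confirmed by 40% or more on retest at that dose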
The depositor's hits bear a star; . = no result shown. This is a sample that favours compounds with a hit; in the whole collection about 4.1% have one here.

SMILES	Pyk2 oligo antag	Mac1 fbg inh	Cav3 T inh	MRP-1 activ	MRP resist rev	CD11b adhes enh
O=C(CN(C1CCCCC1)S(=O)(=O)c1ccc(F)cc1)NCc1ccncc1	-0.32	48	-2.4	-3	.	1
N#CC(C(=O)NCCc1ccccc1)c1nc2ccccc2nc1N1CCOCC1 (stereo unspecified)	-1	-11	0.67	0	18	4
O=S(=O)(Nc1cc(Cl)ccc1N1CCCCC1)c1cccs1	0.3	.	-5.7*	0	9	.
O=C(Nc1ccccc1)c1ccc(Cn2cc(C(F)(F)F)ccc2=O)cc1	-0.91	.	-0.088	-4	.	.
CCN(CC(=O)NC1CCS(=O)(=O)C1)C(=O)COc1ccccc1-c1ccccc1 (stereo unspecified)	0.75	.	-0.29	-3	8	.
COCc1c(C(C)C)nc(C(C)C)c(/C=C/[C@@H](O)C[C@@H](O)CC(=O)O)c1-c1ccc(F)cc1	.	.	-1.8	.	.	.
O=C(CNS(=O)(=O)c1ccc2ccccc2c1)OCc1csc(-c2ccccc2)n1	.	27	.	-3	.	-3
CCOc1cc(/C=C2\SC(=S)N(Nc3ccccc3)C2=O)ccc1O	-3.6*	3	.	-3	.	-1
Cc1cccc(OCCCSc2nc3ccc(C)cc3[nH]2)c1	3.7	101	-4.6*	-1	.	-8
COC(=O)C1=C(CN2CCCc3ccccc32)NC(=O)NC1c1ccc(F)cc1 (stereo unspecified)	1.7	0	-3.9*	-2	0	-2
O=C(CN(c1ccccc1)S(=O)(=O)c1ccccc1)Nc1ccccc1C(=O)NCc1ccco1	.	-9	.	-3	.	-2
Clc1ccc(Cl)c(OCCN2CCOCC2)c1	0.83	2	0.69	1	-4	-4
Cc1cccc(N2CCN(C(=O)Cc3ccc(-n4c(=O)[nH]c5ccsc5c4=O)cc3)CC2C)c1 (stereo unspecified)	.	.	.	-1	.	.
COc1cccc(/C=C/C(=C2\C(=O)N(c3ccccc3)N=C2C)c2ccc(Br)cc2)c1OC	-1.2	.	.	.	.	.
Cc1cc2cc(CN(C(=O)C3CC3)C3CCCC3)c3nnnn3c2cc1C	-1.4	-10	-4.9*	-2	-2	2
COC(=O)COc1ccc(S(=O)(=O)Nc2ccc(NC(C)=O)cc2)cc1C	1.4	-64	0.086	1	4	3
O=C(c1cc(-c2ccco2)nn1-c1cccc(Cl)c1)N1CCCCC1	-0.29	-9	-5.9*	-1	-3	0
COc1ccc(CCNc2c(N)n(Cc3ccccc3)c(=O)[nH]c2=O)cc1OC	-0.18	-13	-0.083	-1	-4	-2
COc1ccc(C2(C(=O)NCCN3CCOCC3)CCOCC2)cc1	-0.24	0	-0.66	0	20	-3
Cc1ccc2[nH]c3c(=O)n(CCC4=CCCCC4)cnc3c2c1	.	19	-0.057	0	10	-1
Cc1noc(/C=C/N(C)C)c1S(=O)(=O)N1CCCC(C(=O)NCc2ccccc2Cl)C1 (stereo unspecified)	-0.27	0	.	7.6*	8	2
CCCCC1CCC(C(=O)N2CCOCC2)CC1 (stereo unspecified)	.	.	.	-1	.	.
COc1ccc(-n2c(NC(=O)c3ccco3)c(C#N)c3nc4ccccc4nc32)cc1	0.12	7	-3.2	-4	.	12
CCC(C(=O)NC1CCCC1)N(Cc1ccco1)C(=O)Cn1nnc(-c2ccc(C)cc2)n1 (stereo unspecified)	-0.45	-24	-3.7*	1	9	0
O=C(NCCSCc1ccco1)Nc1cccc(Cl)c1	-0.59	.	-4.5*	-2	8	.
SMILES	Pyk2 oligo antag	Mac1 fbg inh	Cav3 T inh	MRP-1 activ	MRP resist rev	CD11b adhes enh
CCOc1ccc(-c2nc(N)ncc2-c2ccc(OC)cc2)c(O)c1	.	.	.	-3	.	.
Cc1cc([N+](=O)[O-])nn1CCC(=O)NC1CCCCCC1	.	.	.	-1	.	.
O=C(Nc1ccc(S(=O)(=O)N2CCCCCC2)cc1)c1ccc(Br)o1	-1.1	.	-3.2*	-5	-20	.
CC1=NN=C(c2ccccc2)C(c2c[nH]c3ccccc23)N1O (stereo unspecified)	.	.	.	-2	.	.
Cc1ccc(-n2cnc3scc(-c4cccs4)c3c2=O)cc1	-0.23	.	-1.1	1	14	.
COC(=O)C1=CNC=C(C(=O)OC)C1c1ccc(Cl)cc1	-3.8*	-26	-1.8	-2	19	10
Cc1ccc(SCC(=O)NNC(=O)C2CCCCC2)cc1	-0.07	.	1.2	0	.	.
Cc1ccc(N2CCN(S(=O)(=O)c3ccc(F)c(C)c3)CC2)c(C)c1	-3.2*	31	-2.1	2	-11	1
O=C(CCc1nc2cccnc2n1Cc1ccccc1)NCCc1ccc(Cl)cc1	-1.1	-10	-7.2*	-2	-6	2
N/C(Cc1cccs1)=N\OC(=O)COc1ccc(Br)cc1	0.91	-8	-2	5.3*	-3	-5
CCc1ccc(-c2nc(CN3CCC(C(=O)NCCN(CC)c4ccccc4)CC3)c(C)o2)cc1	-1.3	11	-7.5*	-3	-1	-3
CCCCCOC(=O)C1=C(C)NC(=O)NC1c1ccccc1OCC (stereo unspecified)	-1.2	-19	-5.7*	-1	16	0
COc1c(-c2ccc(O)cc2)oc2cc(O)cc(O)c2c1=O	.	.	-0.76	.	.	.
Cc1ccc2c3c1C1(C(=O)N3C(C)(C)CC2C)C(C#N)=C(N)Oc2cc(O)ccc21 (stereo unspecified)	-1.4	2	-8.9*	-4	3	4
Cc1ccccc1-n1nc2c(c1NC(=O)c1ccc(Br)o1)CSC2	0.69	-31	-4.7*	1	2	43
CCN(CC)c1ccc(C2C(C(=O)OC(C)C)C(=O)CC(C)(O)C2C(=O)OC(C)C)cc1 (stereo unspecified)	-0.57	-24	-5.7*	-1	.	-4
CCCCCn1c(C(C)NC(=O)CCC)nc2ccccc21 (stereo unspecified)	.	-26	0.74	-1	1	2
Cn1nc(C(C)(C)C)cc1C(=O)NCc1ccc(N2CCCC2=O)cc1	0.76	84*	0.32	0	-8	-6
CCOc1ccc(NC(=O)CSC(N)=O)cc1	0.09	-4	-4.7*	-1	-45	-1
O=C(c1ccc(CS(=O)(=O)c2ccc(Br)cc2)o1)N1CCN(C2CCCCC2)CC1	.	-4	.	-2	74*	4
CCC(C)C(Nc1ccc(C(=O)OC)cc1[N+](=O)[O-])C(=O)OC (stereo unspecified)	-0.82	.	.	-1	.	.
CC(=O)c1ccc(N2CCN(C(=S)Nc3cc(C)ccc3C)CC2)cc1	.	-10	.	-1	.	24
